Assay results as given in paper PMC5540273 (PLoS ONE, 2017).
“And” between values parts separate entries of the source, which are not always exact repeats. Equal entries are not always repeated. Where two headings read alike, the source gives them in different places.

Columns and labels:
HPK1 = details: concentration: 1 μM, replicates: in singlicate; n = 1
HUNK = details: concentration: 1 μM, replicates: in singlicate, n = 1
ICK = details: concentration: 1 μM, replicates: in singlicate, n = 1
IGF1R = details: concentration: 1 μM, replicates: in singlicate, n = 1
IKK-alpha = test system: T1, IKK-alpha; details: concentration: 1 μM, replicates: in singlicate, n = 1
T1 construct: gene CHUK

IKK-beta = test system: T2, IKK-beta; details: concentration: 1 μM, replicates: in singlicate, n = 1
T2 construct: gene IKBKB

IKK-epsilon = test system: T3, IKK-epsilon; details: concentration: 1 μM, replicates: in singlicate, n = 1
T3 construct: gene IKBKE

INSRR = details: concentration: 1 μM, replicates: in singlicate; n = 1
INSR = details: concentration: 1 μM, replicates: in singlicate, n = 1
IRAK1 = details: concentration: 1 μM, replicates: in singlicate, n = 1
IRAK3 = details: concentration: 1 μM, replicates: in singlicate; n = 1
IRAK4 = details: concentration: 1 μM, replicates: in singlicate, n = 1
ITK = details: concentration: 1 μM, replicates: in singlicate, n = 1
[1] = test system: JAK1(JH1domain-catalytic); details: concentration: 1 μM, replicates: in singlicate, n = 1
[2] = test system: JAK1(JH2domain-pseudokinase); details: concentration: 1 μM, replicates: in singlicate, n = 1
[3] = test system: JAK2(JH1domain-catalytic); details: concentration: 1 μM, replicates: in singlicate, n = 1
[4] = test system: JAK3(JH1domain-catalytic); details: concentration: 1 μM, replicates: in singlicate, n = 1
JNK1 = test system: T4, JNK1; details: concentration: 1 μM, replicates: in singlicate, n = 1
T4 construct: gene MAPK8

JNK2 = test system: T5, JNK2; details: concentration: 1 μM, replicates: in singlicate, n = 1
T5 construct: gene MAPK9

JNK3 = test system: T6, JNK3; details: concentration: 1 μM, replicates: in singlicate, n = 1
T6 construct: gene MAPK10
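Further: KINOMEscan kinase panel screen.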

Cn1ccc2ncnc(Oc3ccc(NC(=O)Nc4ccncc4)c(Cl)c3)c21
%Inh (HPK1): 0% | %Inh (HUNK): 0% | %Inh (ICK): 0% | %Inh (IGF1R): 0% | %Inh (IKK-alpha): 14% | %Inh (IKK-beta): 16% | %Inh (IKK-epsilon): 0% | %Inh (INSRR): 0% | %Inh (INSR): 11% | %Inh (IRAK1): 8% | %Inh (IRAK3): 0% | %Inh (IRAK4): 7% | %Inh (ITK): 0% | %Inh [1]: 14% | %Inh [2]: 0% | %Inh [3]: 0% | %Inh [4]: 0% | %Inh (JNK1): 0% | %Inh (JNK2): 0% | %Inh (JNK3): 0%

O=C(Nc1n[nH]c2cc(-c3cccc(F)c3)ccc12)C1CC1 [SB-735464]
%Inh (HPK1): 0% | %Inh (HUNK): 0% | %Inh (ICK): 34% | %Inh (IGF1R): 0% | %Inh (IKK-alpha): 25% | %Inh (IKK-beta): 37% | %Inh (IKK-epsilon): 14% | %Inh (INSRR): 2% | %Inh (INSR): 9% | %Inh (IRAK1): 10% | %Inh (IRAK3): 0% | %Inh (IRAK4): 17% | %Inh (ITK): 0% | %Inh [1]: 12% | %Inh [2]: 23% | %Inh [3]: 7% | %Inh [4]: 0% | %Inh (JNK1): 23% | %Inh (JNK2): 12% | %Inh (JNK3): 17%

Cc1nnc(-c2ccc(C)c(-c3ccc(C(=O)Nc4ccc(NS(C)(=O)=O)cc4)cc3)c2)o1 [GW702865]
%Inh (HPK1): 0% | %Inh (HUNK): 15% | %Inh (ICK): 0% | %Inh (IGF1R): 17% | %Inh (IKK-alpha): 0% | %Inh (IKK-beta): 0% | %Inh (IKK-epsilon): 31% | %Inh (INSRR): 0% | %Inh (INSR): 0% | %Inh (IRAK1): 17% | %Inh (IRAK3): 0% | %Inh (IRAK4): 0% | %Inh (ITK): 0% | %Inh [1]: 9% | %Inh [2]: 0% | %Inh [3]: 0% | %Inh [4]: 0% | %Inh (JNK1): 0% | %Inh (JNK2): 0% | %Inh (JNK3): 0%

NCC(NC(=O)c1cc(-c2cn[nH]c2)c(-c2ccnc3[nH]ccc23)s1)c1ccccc1.O=C(O)C(F)(F)F.O=C(O)C(F)(F)F (centres unmarked) [GSK1325775]
%Inh (HPK1): 63% | %Inh (HUNK): 0% | %Inh (ICK): 3% | %Inh (IGF1R): 0% | %Inh (IKK-alpha): 54% | %Inh (IKK-beta): 79% | %Inh (IKK-epsilon): 24% | %Inh (INSRR): 0% | %Inh (INSR): 3% | %Inh (IRAK1): 93.6% | %Inh (IRAK3): 0% | %Inh (IRAK4): 21% | %Inh (ITK): 7% | %Inh [1]: 45% | %Inh [2]: 11% | %Inh [3]: 95.7% | %Inh [4]: 100% | %Inh (JNK1): 40% | %Inh (JNK2): 7% | %Inh (JNK3): 12%

CC(C)(CN)c1nc(-c2ccc(Cl)c(O)c2)c(-c2ccncc2)[nH]1.O=C(O)C(F)(F)F [SB-477794]
%Inh (HPK1): 46% | %Inh (HUNK; 1 µM): 0% and 16% | %Inh (ICK; 1 µM): 23% and 0% | %Inh (IGF1R; 1 µM): 0% and 9% | %Inh (IKK-alpha; 1 µM): 64% and 34% | %Inh (IKK-beta; 1 µM): 33% and 0% | %Inh (IKK-epsilon; 1 µM): 10% and 6% | %Inh (INSRR): 0% | %Inh (INSR; 1 µM): 23% and 0% | %Inh (IRAK1; 1 µM): 62% and 44% | %Inh (IRAK3): 0% | %Inh (IRAK4; 1 µM): 43% and 0% | %Inh (ITK; 1 µM): 9% and 0% | %Inh ([1]; 1 µM): 28% and 15% | %Inh ([2]; 1 µM): 0% and 2% | %Inh ([3]; 1 µM): 18% and 8% | %Inh ([4]; 1 µM): 0% and 28% | %Inh (JNK1; 1 µM): 41% and 32% | %Inh (JNK2; 1 µM): 85% and 80% | %Inh (JNK3; 1 µM): 93.6% and 92.8%

Cc1ccc(NC(=O)c2ccnc(N3CCN(C)CC3)c2)cc1-c1ccc(C(=O)NCC2CC2)cc1 [GW775604]
%Inh (HPK1): 0% | %Inh (HUNK): 34% | %Inh (ICK): 0% | %Inh (IGF1R): 0% | %Inh (IKK-alpha): 0% | %Inh (IKK-beta): 0% | %Inh (IKK-epsilon): 0% | %Inh (INSRR): 0% | %Inh (INSR): 0% | %Inh (IRAK1): 0% | %Inh (IRAK3): 0% | %Inh (IRAK4): 0% | %Inh (ITK): 0% | %Inh [1]: 0% | %Inh [2]: 27% | %Inh [3]: 2% | %Inh [4]: 0% | %Inh (JNK1): 0% | %Inh (JNK2): 0% | %Inh (JNK3): 0%

COc1ccc(Nc2ncc(C#N)c(Nc3ccccc3C(N)=O)n2)cc1N1CCN(C)CC1.Cl [GSK1558669]
%Inh (HPK1): 96.4% | %Inh (HUNK): 0% | %Inh (ICK): 97.6% | %Inh (IGF1R): 99.6% | %Inh (IKK-alpha): 97.8% | %Inh (IKK-beta): 88% | %Inh (IKK-epsilon): 93.8% | %Inh (INSRR): 100% | %Inh (INSR): 99.9% | %Inh (IRAK1): 99.8% | %Inh (IRAK3): 100% | %Inh (IRAK4): 99.4% | %Inh (ITK): 99.8% | %Inh [1]: 0% | %Inh [2]: 99.9% | %Inh [3]: 99.1% | %Inh [4]: 98.8% | %Inh (JNK1): 99.5% | %Inh (JNK2): 100% | %Inh (JNK3): 99.9%

O=c1cc(N2CCOCC2)nc2n(Cc3cccc(F)c3)ccn12 [GSK2297430]
%Inh (HPK1): 34% | %Inh (HUNK): 4% | %Inh (ICK): 0% | %Inh (IGF1R): 9% | %Inh (IKK-alpha): 3% | %Inh (IKK-beta): 5% | %Inh (IKK-epsilon): 0% | %Inh (INSRR): 0% | %Inh (INSR): 0% | %Inh (IRAK1): 0% | %Inh (IRAK3): 0% | %Inh (IRAK4): 1% | %Inh (ITK): 0% | %Inh [1]: 8% | %Inh [2]: 0% | %Inh [3]: 2% | %Inh [4]: 0% | %Inh (JNK1): 21% | %Inh (JNK2): 13% | %Inh (JNK3): 0%

COc1ccc(S(=O)(=O)NC2CCN(c3cc(C)nc(Nc4cccc(C#N)c4)n3)CC2)cc1.O=C(O)C(F)(F)F [GSK1653539]
%Inh (HPK1): 38% | %Inh (HUNK): 2% | %Inh (ICK): 0% | %Inh (IGF1R): 0% | %Inh (IKK-alpha): 0% | %Inh (IKK-beta): 0% | %Inh (IKK-epsilon): 49% | %Inh (INSRR): 0% | %Inh (INSR): 0% | %Inh (IRAK1): 0% | %Inh (IRAK3): 0% | %Inh (IRAK4): 0% | %Inh (ITK): 10% | %Inh [1]: 34% | %Inh [2]: 0% | %Inh [3]: 0% | %Inh [4]: 0% | %Inh (JNK1): 0% | %Inh (JNK2): 28% | %Inh (JNK3): 12%

O=C(NCCCN1CCOCC1)c1cccc(Nc2nccc(Nc3ccc(Oc4ccccc4)cc3)n2)c1 [GW663929]
%Inh (HPK1): 8% | %Inh (HUNK): 0% | %Inh (ICK): 0% | %Inh (IGF1R): 0% | %Inh (IKK-alpha): 0% | %Inh (IKK-beta): 0% | %Inh (IKK-epsilon): 0% | %Inh (INSRR): 0% | %Inh (INSR): 15% | %Inh (IRAK1): 28% | %Inh (IRAK3): 63% | %Inh (IRAK4): 0% | %Inh (ITK): 0% | %Inh [1]: 46% | %Inh [2]: 21% | %Inh [3]: 82% | %Inh [4]: 0% | %Inh (JNK1): 33% | %Inh (JNK2): 25% | %Inh (JNK3): 16%
